ROMK mod = ROMK potassium channel modulators, primary screen, cell-based, thallium flux, MLSMR library; ATP-sensitive inward rectifier potassium channel 1 (Homo sapiens), P48048; Tet-inducible ROMK, thallium flux fluorescence; actives lie on both sides; B-score at 10 µM; 130,000 compounds, 2% hits; AID 1918, 2009;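 active = signal ratio slope over the read window, or its plate-corrected B-score, at least 3 SD from the plate mean, either direction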;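 also: B-score of the F/F0 ratio slope over 7 to 12 s after thallium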
Calpain2 inh = inhibitors of pig calpain II, primary screen, biochemical, fluorogenic peptide substrate, 1536-well | purified calpain II, 30 min | 220,000 compounds, 0.37% hits | AID 1236, 2008 | inhibition, % at 16 µM;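 active = inhibition above about 50%, limit read from the data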
14-3-3 Bad inh = inhibitors of 14-3-3 zeta/Bad binding, primary screen, biochemical, TR-FRET, bovine 14-3-3 zeta. 14-3-3 protein zeta/delta (Bos taurus), P63103. TR-FRET 14-3-3zeta/Dy647-pBad peptide displacement, 1 h. inhibition, % at 21.7 µM. 220,000 compounds, 0.71% hits;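 active = inhibition above about 70%, limit read from the data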;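 also: 0% = full 14-3-3 plus peptide FRET controls and 100% = background without 14-3-3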
Target sequence (P63103 whole entry, looked up): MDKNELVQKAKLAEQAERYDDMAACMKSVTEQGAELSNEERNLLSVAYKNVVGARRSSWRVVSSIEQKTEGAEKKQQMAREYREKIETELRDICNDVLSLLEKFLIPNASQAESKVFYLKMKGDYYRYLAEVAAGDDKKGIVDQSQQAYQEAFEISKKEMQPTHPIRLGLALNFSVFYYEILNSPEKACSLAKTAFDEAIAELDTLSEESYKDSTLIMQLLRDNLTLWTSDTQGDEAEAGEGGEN
Efa HMGR inh = inhibitors of E. faecalis class II HMGR, primary screen, biochemical, Enterococcus faecalis. 190,000 compounds, 0.41% hits. inhibition, % at 10 µM. purified E. faecalis HMGR, NADPH absorbance 340 nm kinetic. HMG-CoA reductase (Enterococcus faecalis, mvaE);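 active = inhibition above a set limit, the median over all tested compounds plus 3 SD, cut at about 9.5% in these data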;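 also: enzyme runs in reverse so mevalonate oxidation gives rising NADPH absorbance; 0% = complete reaction with DMSO and 100% = background rate lacking mevalonate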
L929 necroptosis = inhibitors of zVAD-triggered necroptosis, primary screen, L929 cells; L929 zVAD necroptosis rescue, ATP luminescence, 24 h; with zVAD 60 µM; viability rescue, % at 10 µM; 220,000 compounds, 0.38% hits; AID 1377, 2008;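 active = activation, scaled between plate controls, above about 75%, limit read from the data; inactive = activation under that limit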;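 also: 0% = zVAD with DMSO and 100% = DMSO alone without zVAD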
TNF necrop inh = inhibitors of TNF-alpha triggered necroptosis, primary screen, cell-based, Jurkat FADD-/-, single concentration. Jurkat FADD-/- TNF necroptosis rescue, ATP luminescence, 24 h; 0 = TNF only, 100 = no-TNF cells. activation (protection from cell death), % at 10 µM. 220,000 compounds, 0.068% hits. AID 463075, 2010;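 active = activation, meaning protection from cell death, of at least 50% relative to plate controls; inactive = activation below 50%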;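 also: necroptosis triggered by 40 ng/mL TNF-alpha added together with compound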
* hit, by the source's call; nt = no result given; [ ] = dose if it differs, or a comment. This is a sample that favours compounds with a hit; in the whole collection about 3% have one here.

SMILES	ROMK mod	Calpain2 inh	14-3-3 Bad inh	Efa HMGR inh	L929 necroptosis	TNF necrop inh
O=C(NCc1cccs1)c1ccccc1	0.38	22	-11	-3	1	4
CCOC(=O)c1cnn(-c2ccc(Cl)cc2)c1C1CCN(C(=O)OC(C)(C)C)CC1	0.12	17	4	-2	-1	0
CC1(C)Cc2c(ccc3ccccc23)/C(=C/C(=O)N2CCCCC2)N1	nt	-58	71*	-8	1	-2
CC1(C(=O)NCCN2CCOCC2)C=CC2(CCCCC2)N1C(=O)c1ccccc1 (centres undefined)	0.24	-18	-7	9.7*	1	1
CCOc1cc(CN2CCN(c3ccc(C(C)=O)cc3)CC2)ccc1OC	nt	-15	89*	0	0	0
Cc1ccc2c(c1)C1C=CCC1C(C(=O)O)N2 (centres undefined)	1.2	-22	86*[fluorescence artefact?]	3	nt	-3
CCOC(=O)C1CCCN(CCC(=O)Nc2ccccc2C)C1 (centres undefined)	0.83	-19	0	1	1	1
Cc1cccc(C)c1NC(=S)N1CCC(c2ccccc2)C1 (centres undefined)	-1.3	2	-1	1	-1	-1
C=CCOC(=O)c1ccc(-n2cnc(C)n2)nc1	-0.39	9	-1	-2	5	1
O=C(CN1CCN(c2ccccc2)CC1)Nc1ccc(Oc2ccccc2)cc1	-0.84	-9	-3	0	0	1
COCCn1c(=NC(=O)c2cccs2)sc2cc(NC(C)=O)ccc21	nt	-26	9	-8	0	0
O=C(Nc1nnc(-c2ccccc2)o1)c1ccc(Cl)cc1	10*	6	7	-1	0	-1
O=C(COc1ccccc1C(=O)Nc1ccccc1)c1ccc(Br)cc1	0.27	30	11	10*	1	0
CC(C)(C)NC(=O)/C(=C\c1ccco1)NC(=O)c1cccs1	-0.25	-1	-19	11*	0	1
CN(C)S(=O)(=O)Oc1ccc(C(=O)Nc2cccc(Cl)c2)cc1	0.016	4	-19	1	64	4
O=C(c1ccccc1)N1CCN(Cc2ccccc2C(F)(F)F)CC1	0.45	22	44	-3	2	0
COc1ccccc1CNC(=S)Nc1ccc2nc(N3CCN(C)CC3)cc(C)c2c1	-0.88	-25	-8	-7	2	-4
CCOC(=O)C(NC(=O)Cc1ccccc1)(Nc1cc(C)on1)C(F)(F)F (centres undefined)	0.16	-14	-7	12*	0	-2
O=c1cc(-c2ccco2)oc2c1ccc1ccccc12	-0.22	-64	77*	-1	0	0
CC(C)(/C=N/NC(=O)CSCc1ccccc1Cl)CCC#N	-0.52	-4	-4	-2	nt	1
Cc1ccc(CN2CCN(Cc3ccccc3C(F)(F)F)CC2)cc1	-0.011	-5	81*	-2	1	0
Cc1cc(=O)[nH]c(SCc2cccc(Br)c2)n1	-0.39	29	14	-4	0	-2
CCN(CC)S(=O)(=O)c1ccc2oc(C(=O)NCc3ccc(C)cc3)c(C)c2c1	0.068	63*	2	-5	1	3
Cn1cc([N+](=O)[O-])c(C(=O)Nc2ccc(C(=O)N3CCCCC3)cc2)n1	nt	1	-4	-5	-2	-4
COc1ccc(Cl)cc1NC(=O)C(C)N1CCN(C/C=C/c2ccccc2)CC1 (centres undefined)	nt	-13	76*	4	0	2
SMILES	ROMK mod	Calpain2 inh	14-3-3 Bad inh	Efa HMGR inh	L929 necroptosis	TNF necrop inh
O=C(NCC(=O)N1CC(O)CC1C(=O)N1CC(O)CC1C(=O)OCc1ccccc1)OCc1ccccc1 (centres undefined)	0.29	-10	-5	8	0	1
O=C(CN(C1CCCCC1)C1CCCCC1)N1CCc2ccccc2C1	-1.8	33	88*	-6	0	0
Cc1ccc(C(=O)NNC(=O)c2ccc3ncccc3c2)cc1	-1.4	52*	4	-4	1	0
O=C(Cc1ccc(-n2cccc2)cc1)NCc1ccccc1Cl	0.99	-19	-21	-1	1	-3
Cc1nn(C)c(C(=O)Nc2ccc(Cl)c([N+](=O)[O-])c2)c1Cl	0.8	-1	-5	-1	1	2
CSc1ccccc1C(=O)C1CCCN(C(=O)NC(C)C)C1 (centres undefined)	0.11	4	-9	-4	0	1
CC(CCCC(C)(C)O)CC1C2=C(CCCC2=O)OC2=C1C(=O)CCC2 (centres undefined)	-0.6	-1	-8	-4	0	-2
CCn1cc(S(=O)(=O)Nc2cc(F)ccc2C)cn1	-0.44	-25	92*	1	3	2
Cc1ccc(S(=O)(=O)N(C)C)cc1NS(=O)(=O)c1ccc(Cl)s1	nt	-10	-9	-2	0	1
O=C(NNS(=O)(=O)c1ccc2ccccc2c1)C1CCN(Cc2ccccc2)CC1	nt	8	-3	1	0	-5
CCOC(=O)C1=C(C)NC(C)=C(C(=O)OC)C1c1cccc([N+](=O)[O-])c1 (centres undefined)	nt	8	-2	0	1	0
COC(C[C@@H](O)C[C@@H](O)COCc1ccccc1)OC	nt	-10	-2	nt	0	1
Brc1ccc(Cn2c(-c3cncs3)nc3ccccc32)cc1	nt	-10	-4	-3	0	-3
COc1cccc(C(=O)N2CCN(Cc3cc(Br)ccc3OC)CC2)c1	nt	-10	72*	1	0	-1
CCCCCCOc1ccc(C(CC(N)=O)C(=O)O)cc1 (centres undefined)	0.55	3	0	-3	7	0
Cc1cc(Br)ccc1SCC(=O)OCC(=O)c1c(N)n(C)c(=O)n(C)c1=O	nt	77*	-4	nt	0	1
O=C(O)c1ccccc1-n1ncc2c1/C(=C/c1ccc(Cl)cc1)CC2	nt	18	79*	nt	0	-1
CCc1cccc(CC)c1NC(=O)c1cc(CN2C(=O)c3ccccc3C2=O)ccc1OC	nt	50*	10	-6	0	0
CCCCn1c(CN2CCN(c3cccc(Cl)c3)CC2)nc2c1c(=O)[nH]c(=O)n2C	-0.89	-28	-8	9.8*	0	-9
O=C(COc1cccnc1[N+](=O)[O-])Nc1ccc2c(c1)OC(F)(F)O2	-0.025	16	-9	-8	nt	3
Cc1ccc(-c2nc3cccnc3s2)cc1NC(=O)C1c2ccccc2Oc2ccccc21	0.94	-63	78*	0	nt	2
CCOC(=O)C1CCN(S(=O)(=O)c2ccc(C(C)(C)C)cc2)CC1	-0.047	-37	-4	1	0	1
COC(C(=O)Nc1ccc(Cl)cc1C)c1ccccc1 (centres undefined)	0.13	-8	15	2	0	97*

Screening data (PubChem)
